This is part of a sample that, as a whole, favours compounds with a hit. Of some 83,000 tested, about 20% had one in any assay.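 Assay: single dose, 48 h. Readout: percent growth (0 = no net growth; negative = cell death). Active: <10.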 Values without a mark were called inactive. The source made the active and inactive calls.
Tests used:
Assay in all cases: NCI-60 one-dose screen, 48 h (100 = growth as untreated, 0 = no growth, -100 = all killed)
Conditions in all cases: 10 µM
DU-145 prostate = system: DU-145 prostate
K-562 leukemia = system: K-562 leukemia
MALME-3M melanoma = system: MALME-3M melanoma
MDA-MB-231 breast = system: MDA-MB-231 breast
RXF 393 renal = system: RXF 393 renal
SF-268 CNS = system: SF-268 CNS
SF-295 CNS = system: SF-295 CNS
SF-539 CNS = system: SF-539 CNS
UACC-257 melanoma = system: UACC-257 melanoma
M14 melanoma = system: M14 melanoma

Structure (SMILES) | growth (DU-145 prostate) | growth (K-562 leukemia) | growth (MALME-3M melanoma) | growth (MDA-MB-231 breast) | growth (RXF 393 renal) | growth (SF-268 CNS) | growth (SF-295 CNS) | growth (SF-539 CNS) | growth (UACC-257 melanoma) | growth (M14 melanoma)
O=C(Nc1cccc(C(F)(F)F)c1)C(Cl)Cl | 98.3% | 102% | 94.7% | 127% | 104% | 99.4% | 90.4% | 93.8% | 98% | 98.8%
Cc1ccc2c(c1)-c1cc(C)nn1-c1ccc(C#N)cc1O2 | 98.7% | 19.7% | 76.1% | 61% | 65% | 74.4% | 67.2% | 69.1% | 78.4% | 40%
CC(=O)Nc1ccc(Sc2ccc(NC(C)=O)cc2)cc1 | 102% | 96.2% | 102% | 100% | 109% | 102% | 102% | 92% | 94.4% | 98.2%
CCCCN(CCCC)c1ccc(C(=NC(C)CCCN(CC)CC)c2ccc(N(C)C)cc2)cc1 (stereo not given) | 21.1% | -51.3% (active) | -77.9% (active) | -79.4% (active) | -84% (active) | -43.4% (active) | -72% (active) | -73.2% (active) | -70.6% (active) | -83% (active)
CS(=O)(=O)Nc1ccc(Nc2c3ccccc3nc3cc(Cl)ccc23)cc1 | 24.2% | 20.6% | 28.3% | 86.5% | 20.9% | 37.6% | -13.5% (active) | 30.7% | 48% | 36.6%
COc1ccc(NC(=O)c2sc3nc4c(cc3c2N)C(O)CCC4)cc1 (stereo not given) | 93.3% | 80.6% | 122% | 116% | 102% | 99.7% | 82.4% | 111% | 97.4% | 101%
CCCCc1ccc(NC(=O)N(CCCl)N=O)cc1 | 106% | 88.1% | 101% | 107% | 93.4% | 79.3% | 73.9% | 82.2% | 103% | 99.2%
Cn1cnc([N+](=O)[O-])c1/C=C1\Oc2ccc(Cl)cc2C1=O | 94.2% | 52.4% | 87.6% | 86.7% | 99.1% | 86.5% | 105% | 99.2% | 84.9% | 87.5%
CCN1CCN(c2nc(NNC(=O)c3cccc(OC)c3)nc(N3CCN(C(c4ccccc4)c4ccccc4)CC3)n2)CC1 | 81.4% | 16.5% | -79.5% (active) | 71.9% | 56.1% | 80.9% | 84% | 71.6% | 45.9% | -43.2% (active)
COc1ccc(-c2ccc(-c3ccc(C(=N)N)c(F)c3)s2)cc1 | -97.8% (active) | -70.2% (active) | -62% (active) | -89% (active) | -80.4% (active) | -89.8% (active) | -87.5% (active) | -93.7% (active) | -87.1% (active) | -83.5% (active)
COc1cc2nc(Sc3sc(N)nc3C)n(-c3ccc(Oc4ccccc4)cc3)c(=O)c2cc1OC | 98.3% | 78.6% | 98.3% | 90.1% | 85.9% | 102% | 85.4% | 81.3% | 89.7% | 81.6%
CCNC(=S)NN | 97.9% | 43.9% | 70.4% | 90.5% | 100% | 103% | 89.4% | 100% | 56.8% | 87.2%
COc1ccc(-c2nc3sc(-c4ccccc4)c(-c4ccccc4)n3c2/C=C/c2ccc(F)cc2)cc1 | 103% | 107% | 96.6% | 86.7% | 89.4% | 97.8% | 97% | 92.1% | 99% | 83.1%
CS(=O)(=O)Nc1ccc(OCc2nnc(-c3ccc(Cl)cc3)o2)c(F)c1 | 101% | 100% | 111% | 85.7% | 108% | 98.9% | 94.1% | 85.1% | 99.6% | 99.3%
COc1ccc(-c2cc(/C=C3\C(=O)Nc4cc(Cl)ccc43)[nH]n2)cc1OC | 96.4% | 33.1% | 37.7% | 78.2% | 73.1% | 74.4% | 47.6% | 69.1% | 114% | 68%
COc1ccc(-c2cc(=O)n(-c3nc4ccccc4[nH]3)[nH]2)cc1OC | 83% | 26.5% | 67.2% | 94.5% | 3.51% (active) | 72.3% | -12.8% (active) | 71.3% | 89.2% | 54.5%
COc1ccc(C2C=C(c3ccc(Cl)cc3)N=C3SC=CN32)c(Br)c1 (stereo not given) | 97% | 66.1% | 106% | 47.7% | 69.8% | 71.2% | 55.6% | 91.1% | 83.2% | 78.6%
N#CN1CC[C@H](C(=O)Nc2ncc(-c3ccncc3)s2)C1 | 8.45% (active) | 3.89% (active) | -19.4% (active) | 2.16% (active) | -58.8% (active) | 5.17% (active) | 4.53% (active) | -20.7% (active) | -19.4% (active) | 1.13% (active)
CCCCCc1cc[n+](CC(=O)c2ccc(Cl)cc2)cc1 | 95.2% | 90.7% | 89.8% | 76.6% | 95.6% | 84.7% | 94% | 93.9% | 97.5% | 85.9%
O=C(CSc1nnc(-c2ccc(Cl)cc2)o1)c1ccccc1 | 101% | 102% | 112% | 95.2% | 99.9% | 101% | 100% | 91.4% | 98.9% | 108%
Cc1cccc2c1O/C(=C\c1ncc([N+](=O)[O-])n1C)C2=O | -29.7% (active) | 0.421% (active) | -51.5% (active) | -7.78% (active) | -63.7% (active) | -26.4% (active) | -15.2% (active) | -61% (active) | -40.8% (active) | -49.2% (active)
O=NN(CCCl)C(=O)Nc1ccc(NC(=O)N(CCCl)N=O)cc1 | 111% | 92.6% | 105% | 109% | 109% | 61.2% | 74% | 19.7% | 85.7% | 93.1%
O=C(COCc1c(-c2ccccc2)no[n+]1[O-])Nc1nc(-c2ccc(Cl)cc2)cs1 | 109% | 108% | 97.8% | 99.9% | 112% | 97.9% | 101% | 109% | 96.5% | 108%
COc1cc(OC)cc(-c2ccc(-c3ccc(C(=N)N)cn3)o2)c1 | 21.6% | -59.9% (active) | -79.9% (active) | -83.2% (active) | -69.9% (active) | -20.3% (active) | -70.5% (active) | -69.1% (active) | -80.6% (active) | -77.9% (active)
NC1CCC(Nc2nc(NCc3ccc(-c4cccs4)nc3)c3ncn(C4CCCC4)c3n2)CC1 (stereo not given) | 8.83% (active) | -6% (active) | -74.7% (active) | -0.601% (active) | -50% (active) | -5.75% (active) | 0.906% (active) | -56.7% (active) | -74.6% (active) | -80.6% (active)
FC(F)(F)c1ccc(-c2cnc(Cl)nc2NCc2cc(C(F)(F)F)cc(C(F)(F)F)c2)cc1 | 18.8% | 16.3% | 33.6% | -28.6% (active) | 23.3% | 25.3% | -18.8% (active) | 33.1% | 38.2% | 41%
COc1ccc(C2=NNC(c3sc(Cl)nc3Cl)C2)cc1 (stereo not given) | 86.6% | 7.31% (active) | 74.3% | 67.3% | 71.7% | 73% | 102% | 110% | 94% | 59.7%
Nc1ccccc1NC(=O)CCCCCCC(=O)Nc1ccc2c(c1)/C(=C/c1ccc[nH]1)C(=O)N2 | 28.7% | 46.8% | 20% | 55.5% | 21.2% | 23.3% | 49.9% | 17% | 63.5% | 50.4%

Reference: PubChem BioAssay (NCI)
